BAZ2B block: blocks human BAZ2B; AlphaScreen BAZ2B-H3K14Ac peptide displacement; Potency, µM (titrated, usually from 114 µM), inactives show at the highest dose activity change, negative = inhibition, hits mostly inhibitors; Q9UIF8; 360,000 compounds, 4.4% hits; note: potency is the fitted concentration of half-maximal effect; % is set by controls: 0 for no effect and ±100 for the full control effect; nearly all actives have a fitted effect of over 60% in size
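Inhibition is scored as reduced AlphaScreen emission. The BAZ2B/b-H3(5-23)K14Ac complex (50 nM each) in PBS pH 7.4, 0.01% Tween-20 meets compound (up to 110 uM) for 30 min at RT before bead addition.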
PI5P4K alpha inh: inhibitors of human PI5P4K alpha; 330,000 compounds, 1.2% hits; PI5P4Kalpha enzyme, ADP-Glo luminescence, 60 min; stronger effect = lower value; max response, %; active = max response of -50% or lower; inconclusive = between -30% and -50%; inactive = -30% or higher; note: value at the top dose of about 77 µM; % is set by controls: 0 for no effect and ±100 for the full control effect
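Enzyme plus substrate dispensed, test compounds pinned in, then ATP (5 microM final) added. After 60 min at RT, ADP-Glo reagent 1 for 45 min and reagent 2 for 30 min preceded luminescence imaging.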
JMJD2A Tudor inh: inhibitors of human JMJD2A Tudor domain; 390,000 compounds, 4.4% hits; Potency, µM (titrated, usually from 114 µM), for inactives: top-dose activity change, negative = inhibition, actives largely listed as inhibitors; AID 504339; AlphaScreen JMJD2A-Tudor / H3K4me3 peptide binding; O75164; note: potency is the fitted concentration of half-maximal effect; % is set by controls: 0 for no effect and ±100 for the full control effect; nearly all actives have a fitted effect of over 50% in size
PLK1 PBD inh: blocks phosphopeptide binding to human PLK1 polo-box domain; Plk1 PBD binding of FITC phosphopeptide, fluorescence polarization; Potency, µM, for the others: max response, negative = inhibition, hits mostly inhibitors; 360,000 compounds, 2.8% hits; P53350; note: potency is the fitted concentration of half-maximal effect; series mostly up to about 57 µM; % is set by controls: 0 for no effect and ±100 for the full control effect; nearly all actives have a fitted effect of over 65% in size
GCN5L2 inh: GCN5L2 (KAT2A) acetyltransferase inhibition; GCN5L2 HAT assay, ThioGlo1 CoA-SH fluorescence; 390,000 compounds, 0.21% hits; Potency, µM (series often up to 58.9 µM), inactives show top-dose activity change, negative = inhibition, usual class: inhibitors; Q92830; note: potency is the fitted concentration of half-maximal effect; % is set by controls: 0 for no effect and ±100 for the full control effect
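ThioGlo1-coupled HAT assay: 20nM GCN5L2, 70uM acetyl-CoA, 75uM H3(1-25) peptide, pH 7.5. Fluorescence read at 340/540nm at start and after 20 min at room temperature.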
HP1b chromo inh: HP1-beta chromodomain-methylated histone interaction inhibition; Potency, µM (doses to about 114 µM), without a hit: top-dose activity change, negative = inhibition, usual class: inhibitors; AID 540317; 390,000 compounds, 0.56% hits; P83916; AlphaScreen HP1-beta / biotin-H3K9me3 peptide binding; note: potency is the fitted concentration of half-maximal effect; nearly all actives have a fitted effect of over 70% in size
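Compound inhibition of the preformed complex between 50 nM HP1-beta and 50 nM biotinylated H3K9me3 peptide was read by AlphaScreen. Buffer was PBS pH 7.4 with 0.01% Tween-20. Incubations ran 30 min at room temperature, with 10 ug/mL donor/acceptor beads.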
Active calls of the source: *; u = inconclusive; x = no result shown; [ ] = another dose, or the depositor's remark. A selection: hits, their analogues and other compounds. The true share with any hit is near 7%. Unless noted, calls come from the whole dose curve; as a rule, active = well fitted curve in the direction sought with a large enough effect; inconclusive = small, poorly fitted or top-dose-only effect, or another doubt; inactive = no such curve, though single readings can be large; an effect the other way counts as inactive or inconclusive.

SMILES	BAZ2B block	PI5P4K alpha inh	JMJD2A Tudor inh	PLK1 PBD inh	GCN5L2 inh	HP1b chromo inh
CCCC(C(=O)O)N1C(=O)/C(=C/c2cccn2C)SC1=S (stereo not drawn)	u	-19	u	57%	-7%	-11%
CN(C(=O)c1cccc(NC(=O)Cc2ccc(NC(=O)C3CCCN(C(=O)C4CCC4)C3)cc2)c1)C1CC1 (stereo not drawn)	x	2	-16%	-10%	x	27%
CCn1c(C)c(C)c2cc(C(=O)NCCCN3CCCC3)ccc21	-18%[57.1 µM]	-3	50µM*	-1%	-1%	3%
CCC(=O)N1CCc2cc(Br)cc(S(=O)(=O)CCC(=O)N(C)c3cccc(C)c3)c21	45µM*	x	50µM*	x	-1%	u
C[C@@H]1CN([C@@H](C)CO)C(=O)CCCn2nncc2CO[C@H]1CN(C)S(=O)(=O)c1ccccc1C#N	x	2	x	-10%	x	x
COc1ccccc1C1C([N+](=O)[O-])=CC([N+](=O)[O-])=CN1C (stereo not drawn)	6%	3	8%	17%	-11%	47%
Cc1ccc(C2N3CC4(C)CN2CC(c2ccccc2)(C3)C4=O)cc1 (stereo not drawn)	-27%	x	-19%	x	1%	32%
NC(=S)N/N=C/c1cn(-c2ccccc2)nc1-c1cccnc1	-5%	-54*	-24%[11.4 µM]	3.4µM*	-9%	-7%
CC1=C(c2ccc(C(C)C)cc2)S(=O)(=O)N=C1N1CCC(C(=O)NCc2ccco2)CC1	-11%	x	-2%	x	-13%	-3%
Oc1ccccc1CN1CCN(C(O)(c2ccccc2)c2ccccc2)CC1	50µM*	-6	-17%	1%	0%	2%
Cc1ccc(S(=O)(=O)N(C(=O)c2ccncc2)c2ccc(OC(=O)c3ccncc3)c3ccccc23)cc1	-35%	-26	40µM*	9.5µM*	-3%	-28%
CCC1(c2ccc(Cl)cc2)NC(=S)N(c2ccc(C)c(C)c2)N1 (stereo not drawn)	-26%	-6	-26%	-27%	-30%	15%
COc1cc(CC(=O)N2CCN(S(=O)(=O)c3ccc(C(C)C)cc3)CC2)cc(OC)c1OC	x	3	x	-14%	x	x
CS(=O)(=O)N1CCC(C(=O)N2CCN(c3ccccc3F)CC2)CC1	-1%	-22	u	19µM*	3%	-12%
COc1ccccc1N(CC(=O)NC(C)(C)C)S(=O)(=O)c1cccs1	1%	-11	56µM*	27µM*	-6%	-4%
CN(Cc1ccccc1)c1oc(-c2ccco2)nc1C#N	45µM*	-5	u	-8%	-13%	u
CCC1C(=O)N(c2nc(C)cc(C)n2)N=C1C (stereo not drawn)	u	x	11µM*	-1%	-5%[0.501 µM]	31%
Cc1ccc(-c2ccc(CCC(=O)O)n2-c2cccc(C)c2C)cc1	45µM*	x	35µM*	x	-8%	-24%
CNC(=O)c1c(N)sc2c1CCCCC2	-10%	x	x	x	-11%	x
CCCOCc1cc(CN2CCN(c3cccc(Cl)c3)CC2)c(O)c2ncccc12	32µM*	x	13µM*	x	-13%	10%
O=C(Nc1ccc(-n2cccn2)cc1)C1CCN(Cc2ccccn2)CC1	u	-4	22µM*	-4%	-25%	21%
CC(=O)c1c(C)[nH]c(C(=O)NC2=NCCS2)c1C	50µM*	-1	-7%[57.1 µM]	-10%	-4%	32%
Cc1ccc(CCNC(=O)CCS(=O)(=O)c2cc3c(cc2C)NC(=O)CO3)cc1	u	7	u	2%	-8%	34%
CN(C)CC1CCC/C(=C/c2ccc(Cl)cc2)C1=O (stereo not drawn)	x	18	-19%	6µM*	x	33%
COc1ccc(-c2nc(CS(=O)(=O)CC(=O)NC3CCCCC3C)c(C)o2)cc1 (stereo not drawn)	-23%	-14	u	24µM*	-2%	2%
SMILES	BAZ2B block	PI5P4K alpha inh	JMJD2A Tudor inh	PLK1 PBD inh	GCN5L2 inh	HP1b chromo inh
O=S(=O)(c1cccc2ccccc12)N1CCCCC1	8%	4	24%	2%	-29%	66%
N#Cc1nc(COc2ccc(Cl)cc2)oc1N1CCCCCC1	11µM*	-9	u	-3%	u	-46%
COc1ccc(C(=O)NNC(=O)C(=O)N2CCCCC2)cc1OC	-5%	-2	25µM*	-5%	-6%	19%
COc1cccc(/C=N/N2CCN(c3ccc(Cl)cc3)CC2)c1OC	u	1	u	2%	-22%	20%
COc1ccc(Cl)cc1NC(=O)CN(C)C1CCCCC1	20%	5	48%	-5%	-4%	93%
CSc1ccc(-c2nc3cccc(C)n3c2Nc2ccc3c(c2)OCO3)cc1	x	x	28µM*	x	-14%	u
COc1ccc([C@H]2C(C#N)=C([S-])N[C@](C)(O)[C@@H]2[n+]2ccccc2)cc1	-25%	u	56µM*	u	-4%	-3%
COc1ccc(N2CCN(Cc3nc4c(c(=O)[nH]c(=O)n4C)n3Cc3ccccc3F)CC2)cc1	-24%	x	-8%	x	-1%	39%
O=c1cc(CN2CCN(c3ccccc3F)CC2)c2cc(O)c(-c3ccccc3)cc2o1	1%	-16	89µM*	u	-1%	-12%
CC(C)Nc1nc(NC(C)C)nc(C(N)=O)n1	50µM*	x	-34%	-4%	-2%	1%
CCOc1c(Cl)cc(Cl)cc1CNCCSc1nnnn1C	-17%	x	-13%	x	-5%	41%
CCOC(=O)C1=C(COC(=O)c2cc(OC)c(OC)c(OC)c2)NC(=O)NC1C (stereo not drawn)	8%	-22	-23%	-5%	-5%	1%
CN1CCN(C(=O)c2ccc3c(c2)N(Cc2cccc(Cl)c2)C(=O)c2ccccc2S3(=O)=O)CC1	-19%	14	-23%	27µM*	-1%	12%
O=c1[nH]c(/C=C/c2ccc3c(c2)OCO3)c([N+](=O)[O-])c(=O)[nH]1	-4%	x	x	x	0%	x
C#CCOCCOCCOCCNc1nc(N2CCN(C(=O)[C@H](CCCCN)n3cc([C@@H](N)CC(C)C)nn3)CC2)nc(N2CCN(C(=O)[C@H](Cc3cc4ccccc4[nH]3)n3cc([C@@H](N)Cc4ccc(O)cc4)nn3)CC2)n1	2%	-29	18µM*	-5%	-1%	-15%
O=C(N/N=C/c1cc(Cl)cc([N+](=O)[O-])c1O)c1cc(-c2ccccn2)nc2ccccc12	u	-62*	45µM*	u	-5%	u
CC1CCN(S(=O)(=O)c2ccc3c(c2)N(CC(=O)NC(C)c2ccccc2)C(=O)CO3)CC1 (stereo not drawn)	-7%	x	-4%	x	-8%	67%
N#Cc1cccc(NC(=O)c2cc(C3CCCCN3C(=O)c3ccccn3)on2)c1 (stereo not drawn)	x	-9	x	-9%	x	x

Source: PubChem BioAssay
